The source of these data is PubChem BioAssay (NCI).

The panel holds about 83,000 compounds, 20% with a hit somewhere; the sample as a whole holds those more often.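 Note: values are percent growth. 100 is the growth of untreated cells, values between 100 and 0 indicate rising inhibition; between -100 and 0 indicates cell death.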 A number with no mark means an inactive call. The source made the active and inactive calls. Rule for the calls: active = growth percent below 10; inactive = the rest.

Test systems include NCI-H23 lung; NCI-H226 lung; NCI-H322M lung; HOP-62 NSCLC; NCI-H460 lung; HOP-92 NSCLC; A549/ATCC NSCLC; 786-0 renal; COLO 205 colon; DU-145 prostate; K-562 leukemia; MDA-MB-231 breast; RXF 393 renal; SF-268 CNS; SF-295 CNS; SF-539 CNS; UACC-257 melanoma; M14 melanoma; MALME-3M melanoma.
What all share (assay): NCI-60 one-dose screen, 48 h (100 = growth as untreated, 0 = no growth, -100 = all killed)
Details in all cases: 10 µM unless noted

On to `O=C(Oc1cccc2ccccc12)c1ccccc1C(=O)c1ccccc1`, for which the growth was 93% in the test with NCI-H23 lung; 105% in the test on NCI-H226 lung; 101% in the test on NCI-H322M lung; 101% with HOP-62 NSCLC; 93.2% in the test on NCI-H460 lung; 54.5% with HOP-92 NSCLC. The growth in the test on A549/ATCC NSCLC was 88.3%; with 786-0 renal, 103%; in the test with COLO 205 colon, 112%; with DU-145 prostate, 99.3%; in the test on K-562 leukemia, 5.05% (active); in the test on MDA-MB-231 breast, 85.7%. Moreover, the growth in the test with RXF 393 renal was 98.3%; in the test on SF-268 CNS, 79%; in the test on SF-295 CNS it was 98.5%; in the test on SF-539 CNS, 103%; with UACC-257 melanoma, 90.4%; in the test with M14 melanoma, 93.4%.
On to `Nc1ccc2c(c1)C(=O)c1cc(Cl)c(Cl)cc1-2`, for which the growth is 88.8% in the test on NCI-H23 lung; 83.1% in the test on NCI-H226 lung; 117% in the test with NCI-H322M lung; 94.2% in the test on HOP-62 NSCLC; 105% with NCI-H460 lung; 72.2% in the test with HOP-92 NSCLC. Further, the growth in the test on A549/ATCC NSCLC is 90.7%; with 786-0 renal, 91.4%; in the test on COLO 205 colon, 83.5%; in the test with DU-145 prostate, 100%; in the test with K-562 leukemia, 87.5%; in the test with MDA-MB-231 breast, 79.1%. The growth was 104% in the test on RXF 393 renal; 93.4% with SF-268 CNS; 105% in the test on SF-295 CNS; 87.4% with SF-539 CNS; 107% with UACC-257 melanoma; 104% in the test on M14 melanoma.
As for `Cc1ccc(-c2c3c(N)c4c(nc3nc3c2c(C)nn3-c2ccccc2)CCC4)cc1`, the growth is 66.8% with NCI-H23 lung; 92.6% in the test on NCI-H226 lung; 89.1% with NCI-H322M lung; 95.7% in the test on HOP-62 NSCLC; 5% (active) in the test with NCI-H460 lung; 77.9% in the test on HOP-92 NSCLC. Further, the growth was 32.9% in the test on A549/ATCC NSCLC; 28% in the test with 786-0 renal; -74.4% (active) in the test with COLO 205 colon; 106% in the test on DU-145 prostate; 91.5% with MALME-3M melanoma; 37.4% in the test with MDA-MB-231 breast. Moreover, the growth in the test with SF-268 CNS is 108%; with SF-295 CNS, 98.5%; with SF-539 CNS, 72.7%; with M14 melanoma it was 88%.
Regarding `Nc1ccc2c(c1Br)Cc1ccccc1-2`, the growth in the test on NCI-H23 lung was 92%; in the test on NCI-H226 lung it was 104%; with NCI-H322M lung, 114%; with HOP-62 NSCLC, 97.8%; in the test with NCI-H460 lung, 102%; in the test on HOP-92 NSCLC, 76%. Also, the growth is 86% in the test with A549/ATCC NSCLC; 107% with 786-0 renal; 99.2% with COLO 205 colon; 106% in the test with DU-145 prostate; 95.2% in the test on K-562 leukemia; 74.7% with MDA-MB-231 breast. Further, the growth was 111% in the test with RXF 393 renal; 86.7% in the test on SF-268 CNS; 92.1% with SF-295 CNS; 79.4% with SF-539 CNS; 114% in the test on UACC-257 melanoma; 105% in the test with M14 melanoma.
As to `COc1ccc(OC)c2c1CCC1(C2)NC(=O)NC1=O` (configuration not stated), the growth was 106% in the test with NCI-H23 lung; 102% in the test on NCI-H226 lung; 107% with NCI-H322M lung; 95.2% in the test on HOP-62 NSCLC; 107% in the test on NCI-H460 lung; 69.3% in the test on HOP-92 NSCLC. In addition, the growth in the test with A549/ATCC NSCLC was 98.9%; with 786-0 renal, 113%; in the test on COLO 205 colon it was 98.9%; with K-562 leukemia, 105%; with MALME-3M melanoma, 96.5%; with MDA-MB-231 breast, 98.8%. Moreover, the growth in the test with RXF 393 renal is 108%; in the test on SF-268 CNS, 133%; in the test on SF-295 CNS, 113%; in the test on SF-539 CNS it was 95.1%; in the test with M14 melanoma, 105%.
Consider `O=C1OC(Oc2ccccc2)(c2ccccc2)c2ccccc21` (configuration not stated), for which the growth in the test on NCI-H23 lung is 105%; in the test with NCI-H226 lung, 107%; in the test on NCI-H322M lung, 128%; with HOP-62 NSCLC, 106%; in the test on NCI-H460 lung, 99.1%; with HOP-92 NSCLC, 88%. For the same compound, the growth was 95% with A549/ATCC NSCLC; 101% in the test on 786-0 renal; 112% with COLO 205 colon; 108% with DU-145 prostate; 55.3% in the test with K-562 leukemia; 98.3% in the test on MDA-MB-231 breast. The growth with RXF 393 renal is 120%; in the test on SF-268 CNS, 95.3%; with SF-295 CNS, 150%; with SF-539 CNS, 100%; in the test with UACC-257 melanoma, 112%; in the test on M14 melanoma it was 111%.
For `Nc1ncnc2c1CN(Cc1ccccc1)CC2`, the growth with NCI-H23 lung was 98.3%; in the test with NCI-H226 lung it was 113%; with NCI-H322M lung, 117%; with HOP-62 NSCLC it was 106%; in the test on NCI-H460 lung it was 107%; in the test on HOP-92 NSCLC, 87.5%. Moreover, the growth with A549/ATCC NSCLC was 90.3%; in the test on 786-0 renal it was 101%; in the test with COLO 205 colon it was 115%; in the test on DU-145 prostate, 132%; in the test on K-562 leukemia it was 98.1%; in the test with MDA-MB-231 breast, 104%. Also, the growth is 122% in the test on RXF 393 renal; 105% with SF-268 CNS; 105% in the test on SF-295 CNS; 99.2% in the test on SF-539 CNS; 111% in the test with UACC-257 melanoma; 111% in the test on M14 melanoma.
Turning to `N#CC1c2ccccc2C=CN1C(=O)N(c1ccccc1)c1ccccc1` (configuration not stated), the growth in the test on NCI-H23 lung is 66.6%; in the test with NCI-H226 lung, 95.9%; in the test with NCI-H322M lung it was 103%; in the test with HOP-62 NSCLC, 101%; in the test on NCI-H460 lung, 101%; in the test with HOP-92 NSCLC, 45.6%. The growth is 91.4% with A549/ATCC NSCLC; 95.5% in the test on 786-0 renal; -41.6% (active) with COLO 205 colon; 42.9% in the test on DU-145 prostate; 5.35% (active) with K-562 leukemia; 70.6% in the test on MDA-MB-231 breast. Also, the growth in the test on RXF 393 renal was 2.13% (active); in the test on SF-268 CNS, 79.6%; in the test on SF-295 CNS it was 67.7%; with SF-539 CNS, 109%; in the test with UACC-257 melanoma it was -1.11% (active); in the test on M14 melanoma, 42.5%.
Regarding `Clc1ccc2c(c1)C(Br)c1cc(Cl)cc(Cl)c1-2` (configuration not stated), the growth in the test with NCI-H23 lung is 14.8%; in the test on NCI-H226 lung it was 14.4%; with NCI-H322M lung, 81.4%; with HOP-62 NSCLC, 88.1%; in the test with NCI-H460 lung, 99.9%; in the test on HOP-92 NSCLC, 53.5%. Besides, the growth in the test with A549/ATCC NSCLC is 98.4%; in the test on 786-0 renal it was 84.9%; in the test on COLO 205 colon, 103%; with DU-145 prostate it was 109%; in the test on MALME-3M melanoma, 45.1%; with MDA-MB-231 breast, 75.6%. The growth in the test with SF-268 CNS is 98.3%; in the test with SF-295 CNS, 101%; in the test on SF-539 CNS it was 81.6%; in the test on M14 melanoma, 34.8%.
